In the library only some 1.1% were active in any assay of this set; here they are far more common.
HTR5A ag ctr – HTR5A agonists in luminescence cell assay, primary screen, counter-screen for OPRM1-OPRD1 heterodimer agonist project, full-deck HTS; cell-based; 340,000 compounds, 0.61% hits; AID 504692, 2011; activation, % at 9.3 µM; in the data active means activation mostly above about 9.5%, no sharp cut-off; inactive means mostly below about 7.6%
Target sequence (P47898 whole entry, looked up): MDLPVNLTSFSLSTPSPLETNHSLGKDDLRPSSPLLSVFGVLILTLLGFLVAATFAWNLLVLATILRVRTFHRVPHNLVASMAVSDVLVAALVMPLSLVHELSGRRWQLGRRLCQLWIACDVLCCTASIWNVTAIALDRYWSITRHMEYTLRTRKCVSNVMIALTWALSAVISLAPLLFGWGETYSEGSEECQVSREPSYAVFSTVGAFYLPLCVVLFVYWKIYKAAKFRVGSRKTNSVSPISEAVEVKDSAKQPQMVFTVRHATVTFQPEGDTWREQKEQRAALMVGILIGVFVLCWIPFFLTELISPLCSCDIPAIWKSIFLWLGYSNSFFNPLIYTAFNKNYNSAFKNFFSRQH
HTR5A inv ag – HTR5A inverse agonists in luminescence cell assay, primary screen, counter-screen for OPRM1-OPRD1 heterodimer inverse agonist project, full-deck HTS; HTR5A cell line, inverse agonism; AID 504634, 2011; 5-hydroxytryptamine receptor 5A (Homo sapiens), P47898; inhibition, % at 9.3 µM; 340,000 compounds, 0.083% hits; in the data active means inhibition mostly above about 23%, no sharp cut-off; inactive means mostly below about 18%
MOR-DOR ag – agonists of OPRM1-OPRD1 heterodimerization, primary screen, cell-based, luminescence; AID 504326, 2011; activation, % at 9.3 µM; cells; 340,000 compounds, 0.3% hits; Mu-type opioid receptor (Homo sapiens) + Delta-type opioid receptor (Homo sapiens), …; in the data active means activation above about 18%
MOR-DOR inv ag – inverse agonists of MOR-DOR heterodimerization, primary screen, cell-based, luminescence; cell-based MOR-DOR heterodimer luminescence, inverse agonism; 340,000 compounds, 0.21% hits; AID 504357, 2011; inhibition, % at 9.3 µM; in the data active means inhibition above about 22%, passing the limit was not always enough
Large screens that a line does not name were inactive.

Cc1nc2ccccc2n1S(=O)(=O)c1ccc(S(=O)(=O)N2CCCCCC2)cc1	HTR5A ag ctr 14.3
Cc1ccc(N=Cc2cc(Cc3ccccc3Cl)cc([N+](=O)[O-])c2O)c(O)c1	HTR5A ag ctr 11.7
OC(CN1CCN(c2cccc(Cl)c2)CC1)c1ccccc1 (stereo not drawn)	HTR5A ag ctr 12.5
CCN(CC(=O)Nc1ccccc1OC)C(=O)c1cccc(-n2cccc2)c1	none
C#CC(=O)N(c1ccc(OC)cc1OC)C(C(=O)NC1CCCC1)c1cccs1 (stereo not drawn)	HTR5A ag ctr 43, MOR-DOR ag 52
O=C(CSCc1ccccc1)Nc1cccc(F)c1	none
Cc1sc2ncnc(N3CCCCC3C)c2c1C (stereo not drawn)	none
Cc1c(Cl)cccc1NC(=O)c1cccc(NC(=O)CCC(=O)O)c1	HTR5A ag ctr 12
O=C(O)CCC(=O)Nc1ccccc1C(=O)NCCc1ccccc1	HTR5A ag ctr 12
COc1cc(NC(C(=O)Nc2cccc(C(C)=O)c2)c2ccccc2)cc(OC)c1OC (stereo not drawn)	HTR5A ag ctr 13
COc1ccc2nc(NCCCNC(=O)c3cc(OC)c(OC)c(OC)c3)c(C#N)cc2c1	HTR5A ag ctr 14
CC(C)Oc1ccc(C(=O)Nc2ccc(Cl)c(S(=O)(=O)Nc3ccc(Cl)cc3)c2)cc1	HTR5A ag ctr 12
COc1ccc(-c2cn(-c3ccc(C)c(Cl)c3)c(=S)[nH]2)cc1OC	HTR5A ag ctr 11.7
Cc1ccccc1-n1c(=O)n(Cc2ccc(C(=O)O)cc2)c(=O)c2[nH]cnc21	none
CCOc1ccccc1CN1CCN(CCCc2ccccc2)CC1CCO (stereo not drawn)	none
COc1ccc(OC)c2sc(NC(=O)c3ccc(S(=O)(=O)N(C)C)cc3)nc12	none
COc1cc(C(=O)N(C)CC(=O)Nc2cccc(F)c2)ccc1OCc1ccccc1	none
COc1ccc(C2c3ccc(O)cc3Oc3ncn4nc(-c5ccccn5)nc4c32)cc1 (stereo not drawn)	HTR5A ag ctr 12
CCn1c(SCC(=O)Nc2cccc(OC)c2)nc2ccccc2c1=O	none
O=C(Nc1ccccc1)C1C2/C=C\CCCCC21 (stereo not drawn)	none
COc1ccc(OC)c(-c2cc(C3CCN(c4cc(Cl)nc(N)n4)CC3)[nH]n2)c1	HTR5A ag ctr 10
COc1cccc(C2C=C(c3ccc(Br)s3)Nc3ncnn32)c1OC (stereo not drawn)	none
COc1cc(NC(=O)COc2cccc3c2OC(C)(C)C3)cc(OC)c1OC	HTR5A ag ctr 14
CC(=O)NC1CCC(=O)C=C1c1ccccc1 (stereo not drawn)	none
Cc1ccc(N2CCN(CC(O)COC3CCCCC3)CC2)cc1 (stereo not drawn)	HTR5A ag ctr 10.3
O=C(NC(=S)Nc1c(Cl)ccc2nsnc12)c1ccccc1F	HTR5A ag ctr 10
COc1cc(C)ccc1OCCOCCOc1cccc2ccc(C)nc12	HTR5A ag ctr 8.7
Cc1ccc(Nc2cc(C)nn2-c2nc(C)cc(=O)[nH]2)cc1	MOR-DOR inv ag 55
COc1ccccc1NC(=O)c1ccc(C)c(S(=O)(=O)N2CCCCC2)c1	none
COc1ccccc1N(CC(=O)NCC(C)C)S(=O)(=O)c1cccs1	none
CN(C)CCNC(=O)Nc1ccc([N+](=O)[O-])cc1	none
COc1ccc(N2C(=O)c3ccccc3NC2c2ccc(OC)c(CSc3ccccn3)c2)cc1 (stereo not drawn)	none
CCCn1nc(C(=O)N2CCc3ccccc32)c2ccccc2c1=O	none
CCOC(=O)C(C)CC(C)C(=O)N1CCOCCN(C(=O)C(C)CC(C)C(=O)OCC)CCOCC1 (stereo not drawn)	HTR5A ag ctr 9.2
Cn1c(/C=C/c2ccc(Cl)cc2)nc2ccccc2c1=O	HTR5A ag ctr 9.8
Cc1cccc(NC(=O)c2cc(C)nc3ccccc23)c1	HTR5A ag ctr 14
C[C@H](CO)N1C[C@H](C)[C@@H](CN(C)S(=O)(=O)c2cn(C)cn2)Oc2c(NS(=O)(=O)c3cn(C)cn3)cccc2C1=O	none
COc1ccc(NC(=O)C(=O)NCCCO)cc1Cl	none
Cc1cc(C)cc(N(CCC#N)C(=O)CSC2=Nc3ccccc3C3CC=NN23)c1 (stereo not drawn)	HTR5A ag ctr 12
O=C(Nc1ccc(F)cc1F)c1cc2ccccc2oc1=O	none
CNC(=O)CSc1nnc(-c2cccs2)o1	none
NC(=O)C1CCN(C(=O)C2CC(=O)N(Cc3ccccc3)C2)CC1 (stereo not drawn)	none
CC1=[N+](C)c2ccc3ccccc3c2C1(C)C	HTR5A ag ctr 13
Cc1ccc(-n2cc(CNCCCn3ccnc3C)c(-c3ccc(F)cc3)n2)cc1	none
